The text below walks through data of PubChem BioAssay.

Structures are written as SMILES. Values joined by “and” are separate entries in the source; they are usually repeats but may differ in a detail not shown here. Equal entries are not always repeated. For some of these results: Entries with a potency or affinity are not part of this list. Where a structure was tested more than once in an assay, its records may differ in their call. Active and inactive are the calls of the source. Unless noted, no rule for the calls is given here.

A short description of assay [1]: antimalarial activity against Dd2 strain (AID 2302;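 active = growth inhibition above 50% at the single 2 µM test dose, taken to imply half-maximal potency below 2 µM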;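 also: 0% = DMSO untreated growth and 100% = chloroquine plus artemisinin killed control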). As to conditions: P. falciparum Dd2 in RBCs, LDH growth readout, 72 h; at 2 µM; stronger effect = higher value.
The nature of assay [2]: human hepatoma cell viability loss – ATP luminescence, cytotoxicity control for P. falciparum antimalarial project, primary screen (AID 2303;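 active = inhibition above 50%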;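 also: 0% = DMSO wells and 100% = digitonin-killed cells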). As to conditions: HepG2 viability, 24-48 h, at 10 µM, stronger effect = higher value.
The target in assay [3] is L-lactate dehydrogenase (Plasmodium falciparum (isolate CDC / Honduras)) (UniProt Q27743). The experiment in a line: PfLDH activity inhibition – cell lysate, 3D7 strain, counter-screen for P. falciparum growth inhibition project (AID 2304).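 Also: 0% = vehicle and 100% = reference inhibitor.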 As to conditions: P. falciparum 3D7 crude extract, LDH APAD/NBT absorbance; at 2 µM; stronger effect = higher value. (In general: The purpose of a counterscreen is to sort out artefacts and off-target activity.)
L-lactate dehydrogenase (Plasmodium falciparum (isolate CDC / Honduras)), sequence (Q27743 whole entry, looked up): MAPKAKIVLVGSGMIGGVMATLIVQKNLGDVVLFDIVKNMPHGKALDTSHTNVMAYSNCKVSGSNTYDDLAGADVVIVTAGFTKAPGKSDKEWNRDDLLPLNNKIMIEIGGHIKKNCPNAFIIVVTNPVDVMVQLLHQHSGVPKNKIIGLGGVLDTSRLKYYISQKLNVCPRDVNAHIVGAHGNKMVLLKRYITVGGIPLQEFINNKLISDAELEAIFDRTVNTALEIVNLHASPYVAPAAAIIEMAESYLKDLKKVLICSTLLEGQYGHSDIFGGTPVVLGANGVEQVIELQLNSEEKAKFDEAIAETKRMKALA

Assay [4] can be described thus: inhibition of 3D7 malaria parasite growth – strain 3D7 (AID 2306).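 Also: 0% = DMSO wells and 100% = chloroquine plus artemisinin control wells.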 As to conditions: P. falciparum 3D7 erythrocytic growth, LDH absorbance, 72 h; at 2 µM; stronger effect = higher value.
Assay [5] concerns the target Calcium-dependent protein kinase 1 (Plasmodium falciparum (isolate 3D7)) (UniProt P62344). Kind of assay: PfCDPK1 kinase inhibitors, biochemical, TCAMS library (AID 1159585; cut-off not given, nearly all actives have IC50 up to about 0.98 µM;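 also: inhibitors leave more ATP so luminescence rises with inhibition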). As to conditions: recombinant PfCDPK1, Kinase-Glo ATP depletion luminescence. A general note: Kinase-Glo reads ATP consumption through a luciferase reaction.
Assay [6] has as its target Plasmodium falciparum protein kinase 6 (PK6, PF3D7_1337100) (UniProt Q8IDW1). The experiment in a line: PfPK6 kinase inhibitors, biochemical, TCAMS library (AID 1159586). As to conditions: recombinant PfPK6, Kinase-Glo ATP depletion luminescence.
For assay [7], the target named is Protein kinase 7 (PK7), Plasmodium falciparum 3D7 (PF3D7_0213400) (UniProt Q7YTF7). The experiment in a line: inhibition of Plasmodium PK7 catalytic activity – biochemical, TCAMS antimalarial set, Kinase-Glo luminescence (AID 1159587). As to conditions: recombinant PfPK7, Kinase-Glo ATP depletion luminescence.
Protein kinase 7 (PK7), Plasmodium falciparum 3D7 (PF3D7_0213400), sequence (Q7YTF7 1-343): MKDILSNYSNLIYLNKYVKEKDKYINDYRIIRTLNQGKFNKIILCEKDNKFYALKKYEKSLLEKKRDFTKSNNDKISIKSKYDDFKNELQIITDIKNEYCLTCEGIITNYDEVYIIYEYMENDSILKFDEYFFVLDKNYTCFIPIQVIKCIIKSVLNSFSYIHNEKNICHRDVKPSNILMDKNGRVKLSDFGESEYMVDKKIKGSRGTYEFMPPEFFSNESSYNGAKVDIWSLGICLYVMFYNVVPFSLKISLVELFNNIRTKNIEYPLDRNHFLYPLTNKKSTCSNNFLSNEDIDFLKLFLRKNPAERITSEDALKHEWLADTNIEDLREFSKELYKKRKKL
In assay [8] the target is Calcium-dependent protein kinase 4 (Plasmodium falciparum (isolate 3D7)) (UniProt Q8IBS5). Kind of assay: PfCDPK4 kinase inhibitors, biochemical, TCAMS library (AID 1159588; cut-off not given, nearly all actives have IC50 up to about 0.91 µM). As to conditions: recombinant PfCDPK4, Kinase-Glo ATP depletion luminescence.
Calcium-dependent protein kinase 4 (Plasmodium falciparum (isolate 3D7)), sequence (Q8IBS5 whole entry, looked up): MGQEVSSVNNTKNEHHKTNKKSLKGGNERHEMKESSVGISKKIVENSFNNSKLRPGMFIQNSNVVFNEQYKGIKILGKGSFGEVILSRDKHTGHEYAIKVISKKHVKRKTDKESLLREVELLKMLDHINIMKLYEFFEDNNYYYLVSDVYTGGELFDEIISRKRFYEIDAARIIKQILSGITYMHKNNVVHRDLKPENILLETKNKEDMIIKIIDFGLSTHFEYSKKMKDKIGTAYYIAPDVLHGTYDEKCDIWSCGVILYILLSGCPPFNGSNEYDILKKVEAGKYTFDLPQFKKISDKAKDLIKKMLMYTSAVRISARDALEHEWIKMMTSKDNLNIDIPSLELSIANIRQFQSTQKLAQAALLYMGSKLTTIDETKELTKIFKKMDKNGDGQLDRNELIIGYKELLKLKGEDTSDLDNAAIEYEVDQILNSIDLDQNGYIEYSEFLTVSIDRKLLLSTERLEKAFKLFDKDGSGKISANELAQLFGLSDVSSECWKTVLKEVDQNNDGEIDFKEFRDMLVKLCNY

Calcium-dependent protein kinase 1 (Plasmodium falciparum (isolate 3D7)), sequence (P62344 whole entry, looked up): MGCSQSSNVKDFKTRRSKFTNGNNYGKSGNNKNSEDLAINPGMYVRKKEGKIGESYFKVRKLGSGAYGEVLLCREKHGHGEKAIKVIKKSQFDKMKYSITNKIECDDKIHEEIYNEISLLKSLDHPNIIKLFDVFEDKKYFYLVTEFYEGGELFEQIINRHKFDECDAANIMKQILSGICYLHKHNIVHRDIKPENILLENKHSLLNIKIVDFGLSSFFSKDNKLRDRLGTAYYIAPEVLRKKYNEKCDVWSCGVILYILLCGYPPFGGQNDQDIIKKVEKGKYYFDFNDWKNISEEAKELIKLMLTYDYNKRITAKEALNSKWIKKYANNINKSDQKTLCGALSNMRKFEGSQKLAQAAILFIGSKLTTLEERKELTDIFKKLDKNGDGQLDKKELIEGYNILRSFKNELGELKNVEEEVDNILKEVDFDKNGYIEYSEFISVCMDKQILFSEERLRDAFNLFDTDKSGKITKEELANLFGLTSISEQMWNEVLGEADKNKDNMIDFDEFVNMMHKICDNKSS
Plasmodium falciparum protein kinase 6 (PK6, PF3D7_1337100), sequence (Q8IDW1 1-305): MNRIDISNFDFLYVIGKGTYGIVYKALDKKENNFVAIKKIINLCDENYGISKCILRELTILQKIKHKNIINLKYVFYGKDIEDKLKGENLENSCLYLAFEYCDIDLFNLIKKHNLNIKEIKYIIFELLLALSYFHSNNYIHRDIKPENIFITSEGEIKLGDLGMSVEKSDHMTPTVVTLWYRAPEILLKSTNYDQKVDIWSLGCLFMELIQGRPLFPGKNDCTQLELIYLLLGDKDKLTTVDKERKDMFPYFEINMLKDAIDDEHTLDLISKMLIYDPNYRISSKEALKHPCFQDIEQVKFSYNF

`N#Cc1ccc(N(CCCO)Cc2ccccc2C(F)(F)F)cc1C(F)(F)F`: the growth inhibition in assay [1] is 23% (inactive); in assay [4], 91% (active). The figures for the inhibition in assay [2] and in assay [3] were 7% (inactive) and -5% (inactive), respectively. Further, the outcome in assay [5], in assay [6], in assay [7] and in assay [8] was inactive.
As to `COc1cc(C(=O)NC2CCC(CN3CCC(c4c[nH]c5ccccc45)CC3)CC2)cc(Cl)n1` (stereo not given), the growth inhibition in assay [1] was 45% (inactive); in assay [4] it was 99% (active). Besides, the results for the inhibition in assay [2] and in assay [3] were 33% (inactive) and -1% (inactive), respectively. The result in assay [5], in assay [6], in assay [7] and in assay [8] was inactive.
`O=C(/C=C/c1ccc(Cl)c(Cl)c1)NCCCCCN1[C@@H]2CC[C@H]1CC(c1c[nH]c3ccc(O)cc13)C2` (stereo not given in full): the growth inhibition in assay [1] is -1% (inactive) and 20% (inactive); in assay [4] it was 100% (active) and 91% (active). Further, the inhibition (in general, the drop in the measured response relative to a control, in per cent) in assay [2] was 26% (inactive) and 9% (inactive); in assay [3] it was 2% (inactive) and -6% (inactive). Further, the result in assay [5], in assay [6], in assay [7] and in assay [8] was inactive.
For the compound `CC[C@H]1CN2CC[C@H]1C[C@H]2[C@H](O)c1ccnc2ccc(O)cc12`, the growth inhibition in assay [1] was 2% (inactive); in assay [4] it was 99% (active). For the same compound, the inhibition in assay [2] was 11% (inactive); in assay [3] it was -3% (inactive). The outcome in assay [5], in assay [6], in assay [7] and in assay [8] was inactive.
In the case of `CCN(CC)CCN1C(=O)C(O)(c2ccccc2Cl)c2c1cc(C(N)=O)cc2C(F)(F)F` (stereo not given), the growth inhibition in assay [1] was 86% (active); in assay [4] it was 101% (active). In addition, the inhibition was 16% (inactive) in assay [2] and -4% (inactive) in assay [3]. Besides, the result in assay [5], in assay [6], in assay [7] and in assay [8] was inactive.
`Cc1cc(N)nc2ccc(CNCCc3ccccc3Br)cc12`: the values for the growth inhibition in assay [1] and in assay [4] were 77% (active) and 102% (active), respectively. Further, the inhibition is 28% (inactive) in assay [2] and 7% (inactive) in assay [3]. For the same compound, the result in assay [5], in assay [6], in assay [7] and in assay [8] was inactive.
Take `C/C=C1/CN2CC[C@H]1C[C@H]2[C@H](O)c1ccnc2ccc(O)cc12`: the growth inhibition in assay [1] was 11% (inactive); in assay [4], 99% (active). Further, the inhibition was -2% (inactive) in assay [2] and -3% (inactive) in assay [3]. For the same compound, the outcome in assay [5], in assay [6], in assay [7] and in assay [8] was inactive.
With `CC[C@H]1CN2CC[C@H]1C[C@H]2[C@H](O)c1cc(-c2ccc(F)cc2)nc2ccc(OC)cc12`, the figures for the growth inhibition in assay [1] and in assay [4] were 98% (active) and 99% (active), respectively. In addition, the inhibition is 34% (inactive) in assay [2] and 5% (inactive) in assay [3]. The outcome in assay [5], in assay [6], in assay [7] and in assay [8] was inactive.
On to `CC[C@H]1CN2CC[C@@H]1C[C@H]2[C@H](O)c1cc(N2CCC(O)(c3ccccc3)CC2)nc2ccc(OC)cc12`, for which the growth inhibition in assay [1] was 98% (active); in assay [4] it was 101% (active). Besides, the figures for the inhibition in assay [2] and in assay [3] were 14% (inactive) and -2% (inactive), respectively. In addition, the result in assay [5], in assay [6], in assay [7] and in assay [8] was inactive.
Consider `O=C(/C=C/c1c(Cl)cccc1Cl)NC1CCC(CN2CCC(c3c[nH]c4ccccc34)CC2)CC1` (stereo not given), for which the growth inhibition is 42% (inactive) and 21% (inactive) in assay [1]; 93% (active) and 100% (active) in assay [4]. Besides, the inhibition in assay [2] is 54% (active) and 39% (inactive); in assay [3] it was -4% (inactive) and 4% (inactive). The result in assay [5], in assay [6], in assay [7] and in assay [8] was inactive.
`CCCCCCc1cc(O)c2c3c(c(=O)oc2c1)CCN(C)C3`: the growth inhibition was 66% (active) in assay [1] and 99% (active) in assay [4]. Moreover, the inhibition in assay [2] was -6% (inactive); in assay [3], 4% (inactive). Also, the outcome in assay [5], in assay [6], in assay [7] and in assay [8] was inactive.
Take `COc1ccc(OC)c([C@H](O)[C@@H](C)NCc2cc(Cl)ccc2O)c1`: the growth inhibition was 99% (active) in assay [1] and 97% (active) in assay [4]. Also, the inhibition in assay [2] was 11% (inactive); in assay [3], 4% (inactive). Moreover, the outcome in assay [5], in assay [6], in assay [7] and in assay [8] was inactive.
Consider `CC[C@H]1CN2CC[C@H]1C[C@@H]2[C@H](O)c1ccnc2ccc(O)cc12`, for which the growth inhibition in assay [1] was -4% (inactive); in assay [4], 94% (active). The inhibition is -3% (inactive) in assay [2] and -2% (inactive) in assay [3]. Besides, the outcome in assay [5], in assay [6], in assay [7] and in assay [8] was inactive.
Take `Cc1[nH]c2ccccc2c1C1=CCN(CCN2CCCc3c(Br)cccc3C2=O)CC1`: the growth inhibition is 90% (active) in assay [1] and 95% (active) in assay [4]. Besides, the inhibition in assay [2] is 10% (inactive); in assay [3], -1% (inactive). For the same compound, the outcome in assay [5], in assay [6], in assay [7] and in assay [8] was inactive.
In the case of `O=C(c1cc(C(=O)NCc2ccc(Cl)cc2)c(=O)n(Cc2ccc(Cl)cc2)c1)c1cc(Cl)ccc1O`, the values for the growth inhibition in assay [1] and in assay [4] were 4% (inactive) and 80% (active), respectively. The inhibition in assay [2] was 6% (inactive); in assay [3], -1% (inactive). Also, the result in assay [5], in assay [6], in assay [7] and in assay [8] was inactive.
As for `CCCN(CC(=O)NCCc1ccccc1)c1ccc(C#N)c2ccccc12`, the values for the growth inhibition in assay [1] and in assay [4] were 39% (inactive) and 92% (active), respectively. Besides, the figures for the inhibition in assay [2] and in assay [3] were 8% (inactive) and -5% (inactive), respectively. Further, the result in assay [5], in assay [6], in assay [7] and in assay [8] was inactive.
Turning to `CC(C)CNCc1cccc(-c2ccc(CN(C(=O)c3cccs3)C3CCN(Cc4ccccc4)CC3)cc2)c1`, the results for the growth inhibition in assay [1] and in assay [4] were 40% (inactive) and 85% (active), respectively. The results for the inhibition in assay [2] and in assay [3] were 22% (inactive) and 3% (inactive), respectively. For the same compound, the result in assay [5], in assay [6], in assay [7] and in assay [8] was inactive.
Consider `CCN(CC)CCOC(=O)C(OC)(c1ccccc1)c1ccccc1`, for which the values for the growth inhibition in assay [1] and in assay [4] were 6% (inactive) and 97% (active), respectively. In addition, the inhibition in assay [2] is -4% (inactive); in assay [3], 2% (inactive). Further, the outcome in assay [5], in assay [6], in assay [7] and in assay [8] was inactive.
On to `Cc1[nH]c2ccccc2c1C1=CCN(C[C@H]2C[C@@H]2C(=O)c2ccccc2)CC1`, for which the growth inhibition in assay [1] was 88% (active); in assay [4], 95% (active). Also, the inhibition is 18% (inactive) in assay [2] and -3% (inactive) in assay [3]. Besides, the outcome in assay [5], in assay [6], in assay [7] and in assay [8] was inactive.
Consider `O=C(CCc1ccc(Cl)cc1Cl)NC1CCC(CN2CCC(c3c[nH]c4ccccc34)CC2)CC1` (stereo not given), for which the growth inhibition is 4% (inactive) and 45% (inactive) in assay [1]; 97% (active) and 100% (active) in assay [4]. The inhibition in assay [2] is 33% (inactive) and 44% (inactive); in assay [3], -4% (inactive) and 2% (inactive). Moreover, the result in assay [5], in assay [6], in assay [7] and in assay [8] was inactive.
